# PostGolgi ctrl = yeast control strain growth, post-Golgi counter-screen; efflux-deficient yeast background strain, growth absorbance A615, 16 h; inhibition, % at 10 µM; 5% of 98,000 active; AID 738
# PostGolgi yeast = growth inhibition of a yeast mutant, post-Golgi transport screen | inhibition, % at 10 µM | post-Golgi transport phenotypic cell assay | AID 739 | 0.9% of 98,000 active;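 further: yeast cells grown in 1536-well plates; yeast grown about 18 h at 30C before absorbance read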
# CYP2C19 inhib = human CYP2C19 inhibition | P33261 | CYP2C19 Supersomes, luciferin-H EGE luminescence, 30 min | inhibition, % at 5 µM | 21% of 96,000 active | AID 778;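 active means CYP2C19 inhibition above a set limit at 5 µM in the primary screen, cut at about 50% in these data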;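 further: plate controls were negative control wells for no effect and 2.5 mM tranylcypromine positive control for full effect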
# Target sequence (P33261 whole entry, looked up): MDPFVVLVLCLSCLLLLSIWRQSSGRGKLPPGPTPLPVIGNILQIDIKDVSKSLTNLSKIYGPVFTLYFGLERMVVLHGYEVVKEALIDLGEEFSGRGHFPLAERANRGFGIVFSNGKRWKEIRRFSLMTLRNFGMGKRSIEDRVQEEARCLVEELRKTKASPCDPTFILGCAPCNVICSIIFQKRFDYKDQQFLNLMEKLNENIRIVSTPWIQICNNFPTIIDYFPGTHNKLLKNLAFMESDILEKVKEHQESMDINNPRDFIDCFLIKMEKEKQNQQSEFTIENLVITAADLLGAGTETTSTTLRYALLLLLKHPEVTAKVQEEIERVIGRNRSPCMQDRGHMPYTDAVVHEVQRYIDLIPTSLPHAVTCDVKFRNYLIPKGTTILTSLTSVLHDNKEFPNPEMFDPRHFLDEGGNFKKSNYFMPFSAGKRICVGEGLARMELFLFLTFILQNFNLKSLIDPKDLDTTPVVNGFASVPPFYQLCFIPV
# CYP2C9 inhib = inhibitors of human CYP2C9. inhibition, % at 5 µM. P11712. CYP2C9 Supersomes, luciferin-H conversion, luminescence. AID 777. 20% of 96,000 active;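 active means blocking of liver enzyme CYP2C9 beyond about 50% at 5 µM, limit read from the data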
# CYP2C9 act = increases human cytochrome P450 2C9 activity. activation factor at 5 µM. recombinant CYP2C9, luciferin-H conversion, luminescence; hits give high values; factor 1 = untreated enzyme, 0 = blocked. AID 1024. P11712. 1.4% of 96,000 active;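 active means activation factor of 2 or more for CYP2C9 at a 5 µM dose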;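 further: 0 = sulfaphenazole-blocked wells and 1 = vehicle-only wells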
# CYP2C19 activ = activators of human cytochrome P450 2C19. recombinant CYP2C19, luciferin-H EGE luminescence; hits give high values; 0 = fully inhibited enzyme, 1 = untreated enzyme. activation factor at 5 µM. P33261. 96,000 tested, under 10 active;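 active means activation factor of at least 2 at 5 µM in the primary screen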;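 further: 0 = wells with 2.5 mM tranylcypromine and 1 = vehicle-only wells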
# * = called active by the depositor; · = no result shown. Sampled rows, rich in hits. Any-hit rate of the full collection: about 32%. Unless noted, no stated cut-off is given here; in the data, active means inhibition above about 30%; inactive means the rest.
SMILES,PostGolgi ctrl,PostGolgi yeast,CYP2C19 inhib,CYP2C9 inhib,CYP2C9 act,CYP2C19 activ
Cc1c(NC(=O)CCN2C(=O)c3ccccc3C2=O)c(=O)n(-c2ccccc2)n1C,2,5,-12,-16,1.2,1.1
Cc1ccc(S(=O)(=O)N2CCCC2)cc1C(=O)O,-3,3,-22,3,1,1.2
CCCCC(=O)Nc1ccc(C(=O)N2CCN(C)CC2)cc1,10,5,3,-9,1.1,1
C#CCSC1=C(C#N)C(c2cccs2)C(C(=O)OCC)=C(C)N1 (stereo not given),20,-2,64*,72*,0.3,0.4
CCCOc1ccc(C(=O)NC(=S)Nc2nc(C)c(C(=O)N(C)C)s2)cc1,3,-10,63*,43,0.6,0.4
Cc1cccc2cc(-c3nc4c(C)cccn4c3NCc3ccco3)c(=O)[nH]c12,56*,44*,16,37,0.6,0.8
Cn1sc(NC(=O)c2cccc(Cl)c2)nc1=O,7,1,-3,6,0.9,1
CCn1c(SCC(=O)Nc2cc(NC(C)=O)ccc2OC)nnc1-c1ccccn1,-9,3,·,·,·,·
C=C(C)c1cccc(C(C)(C)NC(=O)Nc2ncccn2)c1,57*,3,26,7,0.9,0.7
S=c1sc2c(N3CCN(Cc4ccccc4)CC3)ncnc2n1-c1ccccc1,11,6,38,60*,0.4,0.6
COc1ccc(OCC(=O)Nc2cccc(-c3nc4ccccc4[nH]3)c2)cc1,17,-5,65*,94*,0.1,0.4
CCCN1C(=O)c2ccc(C(=O)NC3CCCCC3)cc2C1=O,7,0,-2,11,0.9,1
COc1cc(N2CCOCC2)ncn1,17,3,-19,-22,1.2,1.2
O=[N+]([O-])c1cc(/C=N\Nc2nccs2)ccc1O,-3,7,42,34,0.7,0.6
NC(=O)CSc1nnc(-c2ccoc2)o1,4,6,-6,-22,1.2,1.1
O=C(O)CSc1nnc(CNc2ccccc2Cl)n1-c1ccccc1,6,-6,-8,-16,1.2,1.1
COc1ccc(C(=O)Nc2cc(C)nc3ccccc23)cc1OC,-1,4,36,24,0.8,0.6
COc1ccc(S(=O)(=O)N2CCN(S(=O)(=O)c3ccc(C(F)(F)F)cc3)CC2)cc1C,4,-4,3,4,1,1
CN(C)CCCNc1cn[nH]c(=O)c1Cl,6,18,-4,5,0.9,1
C1CN(c2nc3nonc3n3nnnc23)CCO1,-1,0,18,28,0.7,0.8
COc1ccc(C)cc1C(=O)CCC(=O)Nc1ccccc1N1CCOCC1,14,4,81*,82*,0.2,0.2
O=C(NC1CC2CCCC(C1)N2S(=O)(=O)c1ccccc1)c1ccccc1 (stereo not given),17,-3,63*,32,0.7,0.4
CCC1c2ccc(C)n2CCN1C(=O)Nc1ccccc1C(=O)OC (stereo not given),·,·,86*,59*,0.4,0.1
Cc1cc(C)n(CC(=O)n2c3ccccc3c3ccccc32)n1,0,-6,30,17,0.8,0.7
COc1ccc(CCNc2oc(-c3ccccc3OC)nc2C#N)cc1OC,-5,18,98*,72*,0.3,0
SMILES,PostGolgi ctrl,PostGolgi yeast,CYP2C19 inhib,CYP2C9 inhib,CYP2C9 act,CYP2C19 activ
CC1CCN(c2nc3c(c(=O)n(C)c(=O)n3C)n2CCSc2nc3ccccc3s2)CC1,36*,16,36,29,0.7,0.6
COc1ccc(CNC(=O)CSc2nnnn2-c2ccccc2)cc1,1,-1,89*,73*,0.3,0.1
C=CCc1c(C)nn(CC(=O)O)c1-c1ccccc1,11,0,-5,0,1,1
CC(=Nc1ccc2c(c1)nc(CO)n2C)C1=C(O)CC(C)(C)CC1=O,8,-4,15,26,0.7,0.9
O=C(CSc1nnc(-c2ccncc2)n1-c1ccc(Cl)cc1)N1CCOCC1,25,3,98*,77*,0.2,0
O=C(O)c1cc(S(=O)(=O)Nc2ccc3oc(=O)sc3c2)ccc1O,3,0,23,85*,0.1,0.8
COc1cnc(SCc2ccc(Cl)cc2Cl)nc1Cl,14,5,9,4,1,0.9
Cc1ccc(C(=O)c2coc3ccc(O)c(Cl)c23)cc1,18,0,54*,6,0.9,0.5
Cc1cnc(C(=O)OCC(=O)c2csc(N3CCCCC3)n2)cn1,-2,12,1,20,0.8,1
Cn1c(=O)n(C/C=C/c2ccccc2)c(=O)c2c1nc1n2CCCN1Cc1ccccc1,32*,-1,19,10,0.9,0.8
CN(CP(=O)(O)CCc1ccccc1)S(C)(=O)=O,11,-3,3,-27,1.3,1
Cc1onc(-c2ccccc2Cl)c1C(=O)Nc1sc2c(c1C#N)CCC2,30*,-10,98*,100*,0,0
Cc1ccc(S(=O)(=O)c2c(N)n(CCCO)c3nc4ccccc4nc23)cc1,-6,-5,92*,92*,0.1,0.1
CCN(CC)S(=O)(=O)c1ccc2oc(SCc3ccc(F)cc3)nc2c1,12,-8,25,69*,0.3,0.8
COC(=O)CSc1nnc(CNC(=O)Cc2ccccc2)n1-c1ccccc1OC,-7,5,-11,-12,1.1,1.1
CN=CC1=C(O)CC(C)(C)CC1=O,24,0,2,19,0.8,1
CCOC(=O)C1C(=O)N(C(=O)c2cncc(Br)c2)CC1c1ccccc1 (stereo not given),20,8,84*,9,0.9,0.2
NCCc1nnc(SCC(N)=O)o1,7,-7,-5,-4,1,1
Cc1nn(-c2ccccc2)c2sc(C(=O)OCC(=O)N3CCCCC3)cc12,·,·,-2,-5,1,1
O=C(CCSCc1ccccc1F)N1CCN(c2ccccn2)CC1,3,7,50*,77*,0.2,0.5
O=C(c1ccc(Cl)cc1)C1C2C(=O)N(c3ccccc3)C(=O)C2C2CCCN21 (stereo not given),3,-7,79*,78*,0.2,0.2
Cc1ccc(S(=O)(=O)NC2CCCc3ccccc32)cc1C (stereo not given),9,4,9,-54,1.5,0.9
CCOc1ccc(CCNC(=O)c2cccc(N3CCCC3=O)c2)cc1OCC,15,5,25,18,0.8,0.8
Cc1ccccc1OC(=O)CCC(=O)OCCCC(F)(F)C(F)(F)F,-1,-15,54*,41,0.6,0.5
Cn1c(=O)n(CCN2CCOCC2)c(=O)c2c1nc1n2CCN1c1ccc(Oc2ccccc2)cc1,·,·,12,1,1,0.9
COC(=O)c1ccc(C2C(Oc3ccccc3)C(=O)N2CCc2ccc(F)cc2)cc1 (stereo not given),8,-3,-7,8,0.9,1.1

# Screens as filed in PubChem.
